Where a name gives a salt, the structure may show the parent alone. ± gives the standard deviation of the averaged measurements.
test system: Klebsiella pneumoniae NCTC-13439; assay: percent growth inhibition of drug alone vs DMSO control; higher = more growth inhibition; conditions: antibiotic (0.125x MIC): none (0.1% DMSO); 7 µM

Row | Structure (SMILES) | percent growth inhibition of drug alone [%]
1 | O=c1[nH]c(=O)n([C@H]2C[C@H](O)[C@@H](CO)O2)cc1F [Floxuridine] | 43.4 ± 0.88
2 | O=C(O)c1cn(-c2ccc(F)cc2)c2cc(N3CCNCC3)c(F)cc2c1=O [Sarafloxacin] | 19.6 ± 1.8
3 | CN(C)c1ccc(O)c2c1C[C@H]1C[C@H]3[C@H](N(C)C)C(O)=C(C(N)=O)C(=O)[C@@]3(O)C(O)=C1C2=O [Minocycline hydrochloride] | 3.05 ± 3.2
4 | CN[C@@H]1[C@@H](O[C@H]2O[C@H](CO)[C@@H](N)[C@H](O)[C@H]2O)OC2C[C@@H](N)[C@@H](O[C@H]3[C@H](O)[C@@H](O)[C@H](N)C[C@@H]3N)OC2[C@@H]1O (stereo partly drawn) [Apramycin] | 4.78 ± 15
5 | CC[C@H]1OC(=O)[C@H](C)[C@@H](O[C@H]2C[C@@](C)(OC)[C@@H](O)[C@H](C)O2)[C@H](C)[C@@H](O[C@@H]2O[C@H](C)C[C@H](N(C)C)[C@H]2O)[C@](C)(O)C[C@@H](C)CN(C)[C@H](C)[C@@H](O)[C@]1(C)O [Azithromycin] | 55.2 ± 6.6
6 | O=C1OCCN1/N=C/c1ccc([N+](=O)[O-])o1 [Furazolidone] | 17.5 ± 3
7 | NC[C@@H]1O[C@H](O[C@H]2[C@@H](O)[C@H](O[C@@H]3[C@@H](O)[C@H](N)C[C@H](N)[C@H]3O[C@H]3O[C@H](CO)[C@@H](O)[C@H](O)[C@H]3N)O[C@@H]2CO)[C@H](N)[C@@H](O)[C@@H]1O [Paromomycin sulfate] | 11.4 ± 2.6
8 | CO[C@H]1/C=C/O[C@@]2(C)Oc3c(C)c(O)c4c(O)c(c(/C=N/N5CCN(C6CCCC6)CC5)c(O)c4c3C2=O)NC(=O)/C(C)=C\C=C\[C@H](C)[C@H](O)[C@@H](C)[C@@H](O)[C@@H](C)[C@H](OC(C)=O)[C@@H]1C [Rifapentine] | 6.76 ± 7.4

— the supplement of paper PMC6658780
